Laboratory results reported in PubChem BioAssay (NCATS).
Inconclusive results are not listed. A call without a number means that no potency is given here. Calls of active or inactive are those of the source. Unless noted, calls come from the whole dose curve; as a rule, active = well fitted curve in the direction sought with a large enough effect; inconclusive = small, poorly fitted or top-dose-only effect, or another doubt; inactive = no such curve, though single readings can be large; an effect the other way counts as inactive or inconclusive.

What was measured:
[1] = qHTS assay for measurement of the activity of small molecule inhibitors on Zika virus induced Caspase-3 activity in human iPSC derived neural progenitor cells (hNPCs) (AID 1224857); details: hNPCs ZIKV-induced caspase-3/7, Caspase-Glo luminescence, 6 h; series mostly up to 45.7 µM; note: nearly all actives have a fitted effect of over 65% in size
Outline: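 Values are percent inhibition of virus-induced caspase-3/7 signal, scaled between uninfected cells and ZIKV-infected cells. Infection used 2 FFU/cell for 6 h after 1 h compound exposure.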

[2] = qHTS assay to identify small molecule inhibitors of chordoma cells - UCH-1 (AID 1259355); details: UCH-1 chordoma viability, CellTiter-Glo, 48 h, combination, with auranofin plus four topoisomerase inhibitors; series mostly up to 46.1 µM; note: nearly all actives have a fitted effect of over 55% in size
Outline: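 A 48hr growth-inhibition format: each drug tested at 15 concentrations together with added auranofin, camptothecin, doxorubicin, rubitecan and topotecan, with cell viability quantified as CellTiter-Glo luminescence.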

[3] = qHTS profiling for inhibitors of Plasmodium falciparum (3D7) proliferation (AID 743322; call rule not given here;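 note: infected erythrocytes exposed to compound for 72 h before lysis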); details: P. falciparum 3D7 proliferation; at 28.7 µM (top of the series) unless noted
Outline: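 Parasite DNA was quantified by SYBR Green I fluorescence (ex 485, em 535 nm) after overnight lysis in saponin/Triton buffer at room temperature. Cultures at 0.3% parasitemia and 2.5% hematocrit were first exposed to compound for 72 h at 37 C; signals were normalised to artemisinin (0.29 uM) and vehicle wells.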

[4] = qHTS profiling for inhibitors of Plasmodium falciparum (DD2) proliferation (AID 743323; call rule not given here); details: lower = more inhibition; at 28.7 µM (top of the series) unless noted
Outline: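 Parasite DNA quantified by SYBR Green fluorescence (ex 485, em 535 nm) after saponin/Triton lysis and overnight dark incubation. Cultures: 0.3% parasitemia, 2.5% hematocrit, 72 h, 37 C; data scaled between DMSO and 0.29 uM artemisinin.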

SMILES	outcome [1]	Potency [2]	remaining parasite growth % (stronger effect = lower value) [3]	activity, percent of control [4]
CN/C(=C\[N+](=O)[O-])NCCSCc1ccc(CN(C)C)o1	inactive	inactive		
CN(C)CCCN1c2ccccc2Sc2ccccc21	inactive	inactive		
O=C(CCNNC(=O)c1ccncc1)NCc1ccccc1	inactive	inactive		
CN(C)CCCN1c2ccccc2Sc2ccc(C(F)(F)F)cc21	inactive	inactive		
CCO/C([O-])=N/c1c[n+](N2CCOCC2)no1	inactive	inactive		
Cc1nc2c([nH]1)c(=O)n(C)c(=O)n2Cc1ccco1	inactive	inactive		
C(=C\c1ccccc1)/CN1CCN(C(c2ccccc2)c2ccccc2)CC1	inactive	inactive		
Fc1ccc(C(c2ccc(F)cc2)N2CCN(C/C=C/c3ccccc3)CC2)cc1	inactive	inactive		
Brc1c(NC2=NCCN2)ccc2nccnc12	inactive	inactive		
CN1CCN(C2=Nc3ccccc3Oc3ccc(Cl)cc32)CC1	inactive	inactive		
CCCOc1ccccc1-c1nc2n[nH]nc2c(=O)[nH]1	inactive	inactive		
C[N+](C)(C)CCOC(=O)CCC(=O)OCC[N+](C)(C)C	inactive	inactive		
CCc1cccc(N(C)C(N)=Nc2cccc3ccccc23)c1	inactive	inactive		
CCOC(=O)C1=C(C)NC(C)=C(C(=O)OC)C1c1cccc(Cl)c1Cl (stereo not drawn)	inactive	inactive		
CCN1CCc2nc(N)oc2CC1	inactive	inactive		
CCCCCCCC/C=C\CCCCCCCC(=O)NCc1ccc(O)c(OC)c1	inactive	inactive		
CC1=NS(=O)(=O)c2cc(Cl)ccc2N1	inactive	inactive		
CC(C)[N+](C)(CCOC(=O)C1c2ccccc2Oc2ccccc21)C(C)C	inactive	inactive		
CCN(CC)CCNC(=O)c1cc(S(C)(=O)=O)ccc1OC	inactive	inactive		
Cc1cccc(C)c1NC(=O)C(C)N (stereo not drawn)	inactive	inactive	92.4% [at 9.63 µM]	99.5% [at 9.63 µM]
CC(C(=O)O)c1ccc(CC2CCCC2=O)cc1 (stereo not drawn)	inactive	inactive		
CN=C(NC#N)NCCSCc1nc[nH]c1C	inactive	inactive		
COCCCC/C(=N\OCCN)c1ccc(C(F)(F)F)cc1	inactive	inactive		
